Pf Dd2 growth: qHTS Primary assay for Inhibitors of Plasmodium falciparum Dd2 growth in vitro; 4.3% of 120,000 active; Potency, µM (series often up to 28.9 µM), for inactives: at the top dose activity, negative = inhibition, usual class: inhibitors; AID 1347417, 2020; P. falciparum Dd2 growth, SYBR Green, 72 h; active = well fitted inhibition curve with a large enough effect;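 note: plate controls were DMSO vehicle for no effect and reference drug for full effect; nearly all actives have a fitted effect of over 65% in size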
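Readout: SYBR Green fluorescence, 485 nm excitation, 535 nm emission, after ~16 h lysis at 37C. Before that, Dd2-infected red cells (2.5% hematocrit) grew 72 h with compound, 29 uM top final concentration.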
An asterisk follows results filed as active; i = inactive; [ ] = remark or other dose. The full list was thinned out, with hits kept by preference. Potency is the fitted concentration of half-maximal effect.

SMILES	Pf Dd2 growth
N#Cc1ccccc1CN1CCCC(c2nc(-c3cccnc3)no2)CCNC(=O)CC1 (configuration not stated)	-5%
CC(C)(C)C1CCc2c(sc(NC(=O)c3ccncc3)c2C(=O)Nc2ccccc2Cl)C1 (configuration not stated)	15%
COc1ccc2cc(C(=O)N3CCC(Cc4ccc(C(=O)NC5CC5)cc4)CC3)[nH]c2c1	4.5µM*
COc1ccc(CN2C(=O)[C@@H]3C[C@@H](CN3C(C)C)Oc3ccccc32)cc1	26%[44.1 µM]
Cc1cc(Cn2cc3c4c(cccc42)[C@H](CC(C)C)N[C@H](C(=O)NCCN(C)C)C3)no1	7.9µM*
COc1ccc(C(=O)NCCn2ccn3nc(-c4ccc(C)cc4C)cc3c2=O)cc1F	-16%
C[C@H]1[C@@H]2[C@@H](O)C([C@H](C)C(=O)NC(C)(C)C)CC[C@@]2(C)CC[C@@H]1NS(C)(=O)=O (some centres not stated)	-20%[44.1 µM]
O=C1NCc2ccccc2CC12CCCN2Cc1ccc(Cl)s1 (configuration not stated)	10µM*
Cc1ccc(NC(=O)C2CCCN(S(=O)(=O)c3cccc4nsnc34)C2)cc1C (configuration not stated)	-26%
Cc1c(Cl)cccc1NC(=O)CN1C(=O)NC2(CCCCC2)C1=O	5%
COc1ccc(-c2cn3c(n2)sc2cc(C(=O)Nc4cc(Cl)ccc4C)ccc23)cc1	-16%
COc1ccc(CN2COc3ccc4c(-c5ccccc5)cc(=O)oc4c3C2)cc1	1.1µM*
NCCO[C@H]1C[C@@H](O)C12CCN(S(=O)(=O)c1ccc(F)cc1)CC2	-19%
Cn1cnc(S(=O)(=O)N2CCC(c3noc(-c4ccccn4)n3)C2)c1 (configuration not stated)	12%[5.79 µM]
COCCN1CCC(N2CCN(C(=O)c3cccc(Cl)c3)CC2)C1=O (configuration not stated)	-3%
O=c1[nH]nc2n1CCN(Cc1ccc(F)cc1Cl)CC2	14%
Cc1ccc(C(=O)Nc2ccc3c(N4CCCCC4)ncnc3c2)cc1F	6.3µM*
CCn1ccc(C(=O)N2CCC(c3noc(-c4cnccn4)n3)C2)n1 (configuration not stated)	i[5.79 µM]
CN(C)c1ccc(CN2CC[C@H](c3nc4ccccc4n3C)C2)cc1	-8%[44.1 µM]
Cc1oc(-c2cccc(Cl)c2)nc1CN1CCC(C(=O)NCCCN2CCN(c3ccccc3F)CC2)CC1	-29%
COC(=O)CNC(=O)C1c2ccccc2C(=O)N(C2CCCC2)C12CCCCC2 (configuration not stated)	-15%
Cc1ccc(NC(=O)c2cc(S(=O)(=O)NCCc3ccc(Cl)cc3)ccc2F)cc1	i
O=C(c1ncccc1F)N1C[C@@H](COCC2CC2)[C@H](c2ccccn2)C1	-25%
COCCN1C[C@H]2CN(C(=O)C3CC3)CCN2C1=O	1%[44.1 µM]
O=C(CCCn1c(=O)[nH]c2ccc(Br)cc2c1=O)N1CCN(c2cccc(Cl)c2)CC1	i
SMILES	Pf Dd2 growth
Cn1nc(C2CCNC2)c2c(C(=O)NCc3ccc(F)cc3)cc(C3CC3)nc21 (configuration not stated)	-23%
CC(C)(C)OC(=O)N1CCC(c2c(C(=O)NCc3ccccc3)cnn2-c2cccc(F)c2)CC1	10µM*
Cc1ccc(C(=O)c2cn(Cc3ccccc3F)c3cc4c(cc3c2=O)OCCO4)cc1	-10%
COc1cc(CNCCOc2cccnc2)ccc1OCC(O)CN1CCSCC1 (configuration not stated)	i
COc1ccc(S(=O)(=O)N2CCn3nnc(CCC(=O)NC4CC4)c3C2)cc1	5%
O=C1NCc2ccccc2CC12CCCN2Cc1cnc2ccccc2c1 (configuration not stated)	8.9µM*
COc1ccc(CN2Cc3cc(NC(=O)c4ccc([N+](=O)[O-])cc4)ccc3OC(C)C2=O)c(OC)c1 (configuration not stated)	10µM*
COc1ccc(NC(=O)C2CCN(C(=O)c3ncn4c3COC(c3ccccc3)C4)CC2)cc1 (configuration not stated)	i
COc1ccc(CNC(=O)CCCn2c(SCC(N)=O)nc3cc4c(cc3c2=O)OCO4)cc1	32%
COc1cccc(F)c1-c1ccc(COc2ccc3c(cnn3CCC(=O)O)c2)cc1	-20%[44.1 µM]
CCOc1ccccc1CNC(=O)c1cccn1-c1nnc(N2CCCCC2)s1	-13%
O=C1C(N2CCN(S(=O)(=O)c3ccc(Cl)s3)CC2)CCN1Cc1cccnc1 (configuration not stated)	-7%
Cc1cc(F)ccc1OC1CN(CC2CC2)C1	-20%[44.1 µM]
COC(=O)c1scc(-c2ccc(C)cc2)c1S(=O)(=O)Nc1ccc(F)cc1F	4%
CCOc1ccc(NC(=O)c2c(NC(=O)c3cccs3)sc3c2CCC(C(C)(C)C)C3)cc1 (configuration not stated)	-17%
CNC(=O)c1ccc2c(c1)OCCN(c1ccccc1)C2	i
CO[C@@H]1CO[C@H]2[C@@H]1OC[C@@H]2NC(=O)C1CCC1	-10%[44.1 µM]
Cn1cc(CN(C(=O)Nc2ccccc2)C2CCCCC2)c2ccccc21	3.2µM*
Clc1cccnc1-c1cc(NCc2ccccn2)nc2[nH]ccc12	8.9µM*
O=c1oc2c3c(ccc2c2ccccc12)OCN(Cc1ccc(Cl)cc1)C3	10µM*
CC1CCCCN1Cc1nnc2cc(-c3nc(-c4ccccc4)no3)ccn12 (configuration not stated)	-18%
OCC1CN(C2CCC2)CC12CCN(C1CCC1)CC2 (configuration not stated)	1%
Cc1ccc(-c2nc3c(cnn3-c3ccccc3)c(=O)n2-c2ccc(Cl)cc2)cc1	i
CN(Cc1nc(COc2ccccc2)no1)CC1(N2CCOCC2)CCCCC1	8.9µM*
COCc1cc(C)nc2c1C(=O)NC(c1ccc(Br)cc1)N2Cc1ccccc1 (configuration not stated)	10µM*
SMILES	Pf Dd2 growth
Cc1ccc(-c2ccc3nnc(CNC(=O)Cc4ccccc4Cl)n3n2)cc1	30%
O=C(C1CCOCC1)N1CCC(Oc2ccccc2-c2nc(-c3ccccc3)no2)C1 (configuration not stated)	i
Cc1nc2c(c(-c3ccc(O)cc3)n1)CN([S+](=O)([O-])c1c(C)noc1C)CCC2	i
O=C(c1ccc2cc[nH]c2c1)N1CCC(N2C(=O)C3(CCCCC3)C2c2ccncc2)CC1 (configuration not stated)	7.1µM*
CCCn1ccnc1-c1c(-c2ccccc2)ncn1CCCC(=O)OC	1%
c1ccc(-c2cnc3n2C[C@H](CNCc2nccs2)OC3)cc1	i
CN(C)C(=O)c1cc(-c2ccc(S(C)(=O)=O)cc2)nc2c1cnn2C	18%
CN1CCN(c2ccc3ncc(Nc4ccccc4F)n3n2)CC1	-1%[44.1 µM]
Cc1nn2c(c1-c1ccccc1Oc1ccccc1)N(C(=O)c1ccccc1)CCC2	i
O=C(c1ccoc1)N1CCCC(n2cc(-c3nc(-c4ccccc4)no3)nn2)C1 (configuration not stated)	-19%
Cc1ccsc1CN1CCc2nc(N3CCN(C)CC3)[nH]c(=O)c2CC1	i[5.79 µM]
O=C(CCc1nc(-c2cccnc2)no1)NCc1cc2n(n1)CCCNC2	15%
Cc1nc(CNC(=O)c2cc(Cn3ccnc3C(C)C)[nH]n2)sc1C	i
O=C1NC(=NC2CCCC2)C2(CCCN(Cc3ccc(F)cc3)C2)N1c1cc(F)cc(F)c1 (configuration not stated)	7.9µM*
Cn1cccc1CN1CCC2(CC1)C(=O)NCN2Cc1ccc(Cl)cc1	1%
CC(C)(C)C1CCc2c(sc(NC(=O)c3ccc(Cl)cc3)c2C(=O)NCc2ccco2)C1 (configuration not stated)	5.6µM*
COc1ccccc1N1CCN(C(=O)C2CCN(S(=O)(=O)c3cccc4nonc34)CC2)CC1	6%
COc1ccc(C(=O)N2CCCn3nc(C)c(-c4ccccc4-c4ccccc4)c32)cn1	i
Cc1cc(-c2cc3[nH]ccc3c(C(=O)NCc3c(C)cc(C)[nH]c3=O)n2)ccn1	-22%[44.1 µM]
